Laboratory results as given in PubChem BioAssay (NCATS).
Records with an inconclusive call do not appear. A call without a number means that no potency is given here. The source made the active and inactive calls. The call rests on the fitted dose curve; in most records, active means well fitted curve in the direction sought with a large enough effect; inconclusive means small, poorly fitted or top-dose-only effect, or another doubt; inactive means no such curve, though single readings can be large; an effect the other way counts as inactive or inconclusive.

What was measured:
[1] = P-glycoprotein substrates identified in KB-3-1 adenocarcinoma cell line, qHTS therapeutic library screen (AID 1346986); further: nearly all actives have a fitted effect of over 60% in size
Procedure, shortened: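 Cells seeded 500/well in DMEM/10% FCS; compounds pinned in dose-response; 72 h incubation; CellTiter-Glo added, 5 min, luminescence. KB-8-5-11 run ±tariquidar to test reversal of P-gp resistance.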

[2] = P-glycoprotein substrates identified in KB-8-5-11 adenocarcinoma cell line, qHTS therapeutic library screen (AID 1346987); further: nearly all actives have a fitted effect of over 65% in size
Procedure, shortened: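 Steps: plate 500 KB-8-5-11 cells/well in DMEM + 10% FCS (colchicine removed); pin compounds in dose-response; incubate 72 h, 37 degree C, 5% CO2; add CellTiter-Glo, 5 min; read luminescence.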

SMILES: OC[C@H]1O[C@@H](OC[C@H]2O[C@@H](OC/C=C/c3ccccc3)[C@H](O)[C@@H](O)[C@@H]2O)[C@@H](O)[C@@H]1O
- Potency [1]: inactive
- Potency [2]: inactive

SMILES: CCC(Nc1ncnc2nc[nH]c12)c1nc2cccc(F)c2c(=O)n1-c1ccccc1 (stereo not drawn)
- Potency [1]: inactive
- Potency [2]: inactive

SMILES: COc1c2c(c(CO)c3c1C(=O)OC3)OC1(C)CCC3(O)C(C)(C)OC(=O)CCC3(C)C1C2 (stereo not drawn)
- Potency [1]: inactive
- Potency [2]: inactive

SMILES: CC1=C(/C=C/C(C)=C\C=C\C(C)=C/C(=O)O)C(C)(C)CCC1
- Potency [1]: inactive
- Potency [2]: inactive

SMILES: O=C(NOCC(O)CO)c1ccc(F)c(F)c1Nc1ccc(I)cc1F (stereo not drawn)
- Potency [1]: inactive
- Potency [2]: inactive

SMILES: CC(=O)OC1/C(C)=C/C(=O)C(OC(C)=O)C(C)(C)/C=C/C(C)C(=O)C2(OC(C)=O)CC(C)C(OC(=O)c3ccccc3)C12 (stereo not drawn)
- Potency [1]: inactive
- Potency [2]: inactive

SMILES: O=C(CN1C(=O)C2(CCCC2)NCC1c1cc(F)cc(F)c1)Nc1ccc2c(c1)CC1(C2)C(=O)Nc2ncccc21 (stereo not drawn)
- Potency [1]: inactive
- Potency [2]: inactive

SMILES: CC1=CCC(C(C)(C)O[C@@H]2O[C@H](CO[C@@H]3O[C@@H](C)[C@H](O)[C@@H](O)[C@H]3O)[C@@H](O)[C@H](O)[C@H]2O)CC1 (stereo partly drawn)
- Potency [1]: inactive
- Potency [2]: inactive

SMILES: CN[C@H](CC(C)C)C(=O)N[C@H]1C(=O)N[C@@H](CC(N)=O)C(=O)N[C@H]2C(=O)N[C@H]3C(=O)N[C@H](C(=O)N[C@H](C(=O)O)c4cc(O)cc(O)c4-c4cc3ccc4O)[C@H](O[C@H]3C[C@](C)(N)[C@@H](O)[C@H](C)O3)c3ccc(c(Cl)c3)Oc3cc2cc(c3O[C@@H]2O[C@H](CO)[C@@H](O)[C@H](O)[C@H]2O[C@H]2C[C@](C)(NCc3ccc(-c4ccc(Cl)cc4)cc3)[C@@H](O)[C@H](C)O2)Oc2ccc(cc2Cl)[C@H]1O
- Potency [1]: inactive
- Potency [2]: inactive
